Screens (PubChem BioAssay)
Hits are enriched below; roughly 2.4% of the tested compounds scored in any of these assays.
CHRM1 agonist = activates human CHRM1 receptor | actives 0.33% (n = 360,000) | activation, % at 3 µM | P11229 | CHO-K1 hM1, Fluo-8 calcium fluorescence, agonist mode; 0% DMSO, 100% acetylcholine EC100;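 active = activation above the run's mean compound activation plus 3 SD, cut at about 16% in these data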;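 also: peak over basal fluorescence ratio within a 140 s kinetic read after compound addition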
Target sequence (P11229 whole entry, looked up): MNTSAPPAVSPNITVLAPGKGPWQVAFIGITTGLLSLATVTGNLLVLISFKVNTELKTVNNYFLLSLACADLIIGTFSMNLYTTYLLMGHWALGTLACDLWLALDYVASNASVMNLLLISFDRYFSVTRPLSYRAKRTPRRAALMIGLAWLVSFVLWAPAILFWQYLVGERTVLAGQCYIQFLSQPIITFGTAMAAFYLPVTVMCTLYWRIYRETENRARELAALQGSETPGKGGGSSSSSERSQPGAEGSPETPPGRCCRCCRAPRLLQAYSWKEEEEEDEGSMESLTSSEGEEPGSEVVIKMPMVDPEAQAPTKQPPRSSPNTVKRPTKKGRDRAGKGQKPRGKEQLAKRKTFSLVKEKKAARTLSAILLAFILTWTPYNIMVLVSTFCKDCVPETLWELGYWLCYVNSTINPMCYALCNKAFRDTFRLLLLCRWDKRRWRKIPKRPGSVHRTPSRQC
M1 PAM parental = counter-screen for M1 PAMs: effect in parental CHO-K1 cells. ATP EC20, Fluo-8 calcium fluorescence; 0% at ATP EC20, 100% at ATP max. activation, % at 3 µM. actives 0.02% (n = 360,000). AID 602247;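 active = activation above the run cutoff, the mean activation of all test compounds plus 3 SD, cut at about 40% in these data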;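 also: peak over basal fluorescence ratio in a 140 s read after ATP addition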
CHO-K1 Ca ag = nonselective activator or artifact in parental CHO-K1 cells. AID 602248. Fluo-8 calcium fluorescence; scaled to maximal ATP response, vehicle zero. actives 0.48% (n = 360,000). activation, % at 3 µM; in the data active = activation above about 15%;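 also: untransfected CHO-K1 host cells lacking M1 receptor as counterscreen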
CHRM1 antagonist = blocks human M1 muscarinic receptor; AID 588852; actives 1.3% (n = 360,000); P11229; CHO-K1 hM1, Fluo-8 calcium fluorescence, ACh EC80 antagonist; inhibition, % at 3 µM;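 active = percent inhibition above its own plate's cutoff, namely the mean of that plate's compound wells plus 3 SD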;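 also: peak over basal fluorescence ratio during 140 s after agonist addition; 0% = ACh EC80 plus DMSO and 100% = DMSO alone without agonist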
M1 PAM = positive allosteric modulators of human M1 muscarinic receptor | P11229 | CHO-K1 hM1, Fluo-8 calcium fluorescence, ACh EC20; 0% = ACh EC20, 100% = maximal ACh | activation, % at 3 µM | actives 0.088% (n = 360,000) | AID 588819; in the data active = activation above about 19%, passing the limit was not always enough
CHO-K1 Ca antag = counter-screen for M1 antagonists: effect in parental CHO-K1 cells; ATP-induced calcium, Fluo-8 fluorescence; inhibition, % at 3 µM; actives 0.6% (n = 360,000);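 active = inhibition above a per-plate cutoff, the plate's mean sample inhibition plus 3 SD, cut at about 24% in these data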;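 also: 0% = DMSO plus EC80 ATP and 100% = DMSO alone without ATP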
Starred values were filed as active, the others as inactive; . = no result shown.

SMILES	CHRM1 agonist	M1 PAM parental	CHO-K1 Ca ag	CHRM1 antagonist	M1 PAM	CHO-K1 Ca antag
Fc1cccc(NC(=S)NCCc2ccccc2)c1	-3	6	5	10	-6	11
Cc1oc(-c2cccc3ccccc23)nc1CN1CCN(c2ncnc3ccccc23)CC1	-10	11	23*	7	-9	-2
Cc1noc(C)c1COc1ccc(C(=O)N2CCN(S(=O)(=O)c3cccc(F)c3)CC2)cc1	-1	13	3	-6	-2	-13
CC(O)CSc1nc2c(c(=O)n(C)c(=O)n2C)n1CCCc1ccccc1 (stereo not given)	0	20	1	-29	24*	2
CSc1nc(SCCN(C)C)c2c3c(sc2n1)COC(C)(C)C3	51*	10	0	11	-25	-15
CCc1nc2ccc(C(=O)Nc3ccc(NC(C)=O)cc3)cn2c1N(CCC(C)C)CCN(C)C	0	9	2	-7	3	-1
O=C(NCc1ccncc1)C(=O)NCC1OCCCN1S(=O)(=O)c1cc(F)ccc1F (stereo not given)	-4	-18	0	6	-2	5
CCOC(=O)C1=C(CC)Nc2ccccc2N=C1NC(=O)Nc1ccc(Cl)c(Cl)c1	5	7	10	33*	-16	24
COc1ccc(-c2nc(N3CCCCCC3)sc2C(=O)c2ccccc2)cc1	-3	4	4	-8	-3	52*
CSc1ccccc1NC(=O)CSc1nnc(Cc2ccccc2)o1	-4	-3	0	1	2	3
CCOC(=O)c1sc(-c2ccc(OC)cc2)cc1N	4	-6	0	-2	8	28*
Cc1cc2n(n1)C(c1sccc1C)Nc1c(C)cccc1-2 (stereo not given)	0	-6	0	2	12	25*
CCOC(=O)C(=O)Nc1ccc(OCc2ccccc2)cc1	-3	-1	6	4	-2	2
CCOC(=O)[C@]12CCC=C1N(CCC1=CCCCC1)C(=O)[C@H](CC(=O)N1CCCC1)C2	.	19	1	.	.	-19
Cc1ccc(C(=O)NC(=S)Nc2ccc(CN3CCOCC3)cc2)cc1	-4	-4	5	2	0	2
FC(F)(F)c1cnc2c(-c3ccccc3)n[nH]c2c1	-8	-5	0	3	-5	4
Cc1cccc(Cl)c1NNC(=O)Nc1c([N+](=O)[O-])c(C)nn1C	-1	-23	1	-14	9	16
CC(=O)c1ccc(Nc2nc(-c3ccccc3)nc3ccccc23)cc1	-3	-1	1	-9	5	-5
COc1cccc(N=Nc2ccc3cccnc3c2O)c1	30*	-12	38*	31*	-20	12
Cc1nc2nc(C)c(C)nc2nc1C	0	8	1	-16	16	-4
Cc1ccc(-c2csc(=Nc3cccnc3)n2CCCN2CCCC2=O)cc1C	-8	-2	1	10	-6	3
NC(=O)c1ccc(OCC(F)(F)F)nc1	-3	9	1	-4	17	-3
O=C(COC(=O)C1(c2ccccc2)CC1)NNC(=O)c1ccccc1F	-1	-20	6	-11	5	16
O=C(c1ccc2c(c1)OCO2)C1CCCN(Cc2cccc(C(F)(F)F)c2)C1 (stereo not given)	-7	-1	0	63*	-24	-2
O=C1NCCN(CC2CCN(CCc3ccc(Cl)c(Cl)c3)CC2)C1=O	-4	17	2	-20	15	-15
SMILES	CHRM1 agonist	M1 PAM parental	CHO-K1 Ca ag	CHRM1 antagonist	M1 PAM	CHO-K1 Ca antag
O=C(Nc1ccccc1)Nc1nc(-c2ccccc2)cs1	10	-7	9	23	-11	23
Cc1ccc(C(=O)COC(=O)c2cccc([N+](=O)[O-])c2)s1	-4	5	0	-13	9	-8
COc1ccc(CCNC(=O)Nc2cccc([N+](=O)[O-])c2)cc1	4	1	15*	7	-9	-11
O=C(CSc1ccc2ccccc2c1)Nc1ccncc1	-3	-1	13	31*	-12	15
CCNC(=O)c1cc2c(c(-c3cccc(-c4cccc(C(=O)N(C)C)c4)c3)n1)[C@H](CCO)N(S(=O)C(C)(C)C)C2 (stereo not given in full)	-10	13	1	-5	5	3
COc1ccc(NC(C)=O)cc1S(=O)(=O)N1CCN(Cc2cccs2)CC1	6	11	1	-10	24*	-11
O=C(CCC1CCCC1)NCc1cccs1	-5	-3	0	4	-4	2
CCc1c(C2(O)CCCCC2)[nH]c2ccc(C#N)cc12	-6	14	6	9	-14	-19
CCOC(=O)c1c(NC(=O)CSc2nnc(-c3ccccc3C)n2C)sc(C(C)=O)c1C	-4	-9	2	46*	-19	21
Cc1ccc(NC(=O)Nc2cccc([N+](=O)[O-])c2)cc1F	1	13	15*	26	-16	17
S=C(Nc1cc(Cl)cc(Cl)c1)NC1CCN(Cc2ccccc2)CC1	9	-6	17*	24	-4	25*
CN(CC(=O)NCc1ccc(F)cc1)CC(=O)Nc1ccc(Cl)c(C(F)(F)F)c1	16*	-11	13	29	-2	9
COc1ccc(CCNC(=O)C(=O)NCC2CCCN2S(=O)(=O)c2ccccc2)cc1 (stereo not given)	0	-7	8	29*	-9	15
CN1/C(=C\C(=O)COC(=O)Cn2nnc(-c3ccccc3)n2)C(C)(C)c2ccccc21	-1	-7	1	9	-11	24*
O=C(O)c1cccc(-c2ccc(/C=N/Nc3ccc([N+](=O)[O-])cc3)o2)c1	17*	-7	18*	27	-9	20
CCN(CC)CCNC(C(=O)Nc1cccc(C(C)=O)c1)c1ccccc1 (stereo not given)	-10	13	-1	84*	-29	4
COc1cc(/C=C/C(=O)OCC(=O)NC(=O)NC(C)C)ccc1O	0	-9	0	-5	5	-4
CCOc1ccc(N/C(N)=N/c2nc(C)cc(C)n2)cc1	6	-4	17*	16	-19	8
CC1(c2ccc(OC(F)F)cc2)NC(=O)N(CC(=O)N2CCN(C(=O)c3ccco3)CC2)C1=O (stereo not given)	-2	13	1	-15	13	-17
C=CCn1c(O)c(C(CC)=NCc2cccnc2)c(=O)[nH]c1=O	-1	-5	0	-1	11	25*
c1ccc2c3c([nH]c2c1)CCNC3	27*	20	1	-4	-8	-6
